# Measurements from PubChem BioAssay (NCI).
# The panel holds about 83,000 compounds, 20% with a hit somewhere; the sample as a whole holds those more often.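 How to read the values: 0–100, growth inhibition (40 = 60% inhibited); 0, no net growth; -100 to 0, cell death (-40 = 40% of starting cells died; -100 = all dead).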 Unmarked numbers belong to inactive results. The source made the active and inactive calls. The calls were made as follows: active = growth percent below 10; inactive = the rest.
# Legend:
# Assay in all cases: NCI-60 one-dose screen, 48 h (100 = growth as untreated, 0 = no growth, -100 = all killed)
# Settings in all cases: 10 µM
# SR leukemia = test system: SR leukemia
# RPMI-8226 leukemia = test system: RPMI-8226 leukemia
# OVCAR-8 ovarian = test system: OVCAR-8 ovarian
# OVCAR-5 ovarian = test system: OVCAR-5 ovarian
# OVCAR-4 ovarian = test system: OVCAR-4 ovarian
# SK-OV-3 ovarian = test system: SK-OV-3 ovarian
# IGROV1 ovarian = test system: IGROV1 ovarian
# OVCAR-3 ovarian = test system: OVCAR-3 ovarian
# HS 578T breast = test system: HS 578T breast
# NCI/ADR-RES ovarian = test system: NCI/ADR-RES ovarian
# T-47D breast = test system: T-47D breast
# BT-549 breast = test system: BT-549 breast
# MDA-MB-435 melanoma = test system: MDA-MB-435 melanoma
# SW-620 colon = test system: SW-620 colon
# MCF7 breast = test system: MCF7 breast
# HCT-116 colon = test system: HCT-116 colon
# HCC-2998 colon = test system: HCC-2998 colon
# KM12 colon = test system: KM12 colon
Structure (SMILES),growth (SR leukemia),growth (RPMI-8226 leukemia),growth (OVCAR-8 ovarian),growth (OVCAR-5 ovarian),growth (OVCAR-4 ovarian),growth (SK-OV-3 ovarian),growth (IGROV1 ovarian),growth (OVCAR-3 ovarian),growth (HS 578T breast),growth (NCI/ADR-RES ovarian),growth (T-47D breast),growth (BT-549 breast),growth (MDA-MB-435 melanoma),growth (SW-620 colon),growth (MCF7 breast),growth (HCT-116 colon),growth (HCC-2998 colon),growth (KM12 colon)
CCCn1c(=O)c2c(nc(-c3cccc(OCCCCl)c3)n2C)n(CCC)c1=O,59.6%,83.9%,33.9%,73.1%,0.205% (active),7.41% (active),30.2%,21.7%,31.4%,35.9%,15.8%,67.9%,82.5%,76.6%,84.6%,36.4%,69.7%,76.2%
C=CCNCCCN1C(=O)c2ccc3c4c(ccc(c24)C1=O)C(=O)N(CCCNCC=C)C3=O,-12.8% (active),11.3%,-14.5% (active),-44.6% (active),-98.5% (active),-36.9% (active),-70.3% (active),-18.1% (active),-41.3% (active),-7.11% (active),-48.6% (active),-82% (active),-79% (active),-54.1% (active),-64.8% (active),-16% (active),-85.9% (active),-69.3% (active)
Nc1ncncc1-c1ccc(F)cc1,127%,109%,107%,115%,107%,108%,110%,111%,113%,107%,96.7%,111%,102%,114%,110%,108%,109%,110%
COc1ccc(C2=Cc3ccc(OC(C)=O)cc3OC2)cc1,64.5%,83.4%,95.8%,101%,88.1%,119%,102%,93.1%,103%,85.2%,87.3%,97.5%,91.9%,101%,101%,104%,95%,88.9%
COC(=O)[C@]12CC[C@@H](C)[C@H](C)[C@@H]1C1=CC[C@@H]3[C@@]4(C)CC(=O)[C@H](O)[C@@]5(C)COC(=C45)C[C@@]3(C)[C@]1(C)CC2,-31.7% (active),-32% (active),-45.2% (active),-40.4% (active),-85.3% (active),-68.3% (active),-44.9% (active),-84.7% (active),-5.08% (active),-59.7% (active),-37.3% (active),-61.7% (active),-27.6% (active),-60% (active),-45.8% (active),-76.2% (active),-88.1% (active),-64.1% (active)
Nc1ccc(Sc2ccc3c4c2cccc4c(=O)n2c4ccccc4nc32)cc1,16.1%,50.2%,50.7%,85.8%,74%,53.9%,34.5%,77.8%,59.6%,56.6%,39.6%,59.1%,80.2%,46.3%,23.6%,46.8%,80.7%,73.6%
Nc1cc2c(cc1Cl)-c1ccc(Cl)cc1C2=O,109%,88.8%,92.1%,100%,98.8%,98.6%,107%,104%,97.3%,99.5%,59.6%,100%,103%,95.8%,42.1%,76.4%,101%,96.4%
CC(=O)Oc1c(C)c(C)c2c(c1C)CCC(C)(CC(=O)OCCCCCCCCCCC[P+](c1ccccc1)(c1ccccc1)c1ccccc1)O2 (stereo unspecified),-34.7% (active),-49.8% (active),-44.1% (active),-37.4% (active),-83.2% (active),-18.4% (active),-46.2% (active),-90.5% (active),-35.2% (active),-42.5% (active),-64.1% (active),-91.4% (active),-89.2% (active),-68.2% (active),-87.2% (active),-95.6% (active),-61% (active),-71.3% (active)
O=C(NCCCl)c1cc(Cl)cc(Cl)c1,103%,102%,102%,107%,95.1%,103%,106%,114%,103%,105%,93.6%,105%,99.9%,112%,96.2%,110%,102%,107%
COc1cc(C2CC(=O)Nc3c2c(C)nn3-c2nc3ccccc3[nH]2)cc(OC)c1O (stereo unspecified),9.39% (active),83.5%,19.9%,112%,63.8%,2.53% (active),28.2%,20.9%,8.42% (active),80.6%,83.5%,46.2%,23%,45.7%,56.9%,68.4%,88.9%,45.7%
COc1cc(C2C=C(c3ccc(Cl)c(Cl)c3)N=C3SC(C)=CN32)cc(OC)c1OC (stereo unspecified),-11.9% (active),-16.1% (active),73.1%,93.2%,67.8%,107%,85.6%,79.8%,100%,81.3%,51.1%,58.7%,46.6%,50.6%,24.6%,-25.8% (active),90.7%,65.1%
CCOC(=O)c1c(C(F)(F)F)n([O-])c2ccc(OC)cc2[n+]1=O,-13.3% (active),-34.8% (active),23.8%,60.8%,30.5%,23.8%,24.2%,32.9%,41.1%,31.3%,12%,-3.39% (active),23.6%,30.2%,31.9%,29.4%,43.8%,43.7%
COc1cccc2c1O/C(=C\c1ccc([N+](=O)[O-])s1)C2=O,8.26% (active),25.7%,24.7%,101%,74.2%,96.6%,25.9%,-16.7% (active),40.8%,87.5%,39.6%,-14.3% (active),48.4%,-28.6% (active),42.8%,-14% (active),89.7%,18.3%
COc1ccc(-c2ccc(-c3ccc(C(=N)N)c(F)c3)s2)cc1,-21.2% (active),-65.6% (active),-48.7% (active),-91.7% (active),-67.9% (active),-93.8% (active),-62.7% (active),-96% (active),-54.3% (active),-51.3% (active),-64% (active),-91.7% (active),-79.5% (active),-91% (active),-70.6% (active),-82.6% (active),-83.9% (active),-94.9% (active)
NC1CCC(Nc2nc(NCc3ccc(-c4ccco4)nc3)c3ncn(C4CCCC4)c3n2)CC1 (stereo unspecified),-3.17% (active),-18.3% (active),11.8%,25.1%,2.67% (active),-0.9% (active),8.71% (active),1.37% (active),10.7%,79.5%,-11.3% (active),-25.7% (active),11.4%,7.93% (active),1.09% (active),3.79% (active),-19% (active),4.05% (active)
O=C(Cn1ccc(=O)[nH]c1=O)c1ccc([N+](=O)[O-])o1,73.9%,65.5%,103%,114%,97.9%,112%,123%,96.9%,116%,107%,80.4%,99.4%,97.1%,102%,38.2%,88.7%,111%,83.9%
C[C@@H]1N=C(c2ccc(Br)cc2)Nc2nc3ccccn3c2C1=O,30%,94%,72.5%,82.4%,77.5%,72%,43.1%,17.3%,71.3%,39.4%,67.2%,49.3%,-13% (active),38%,20.9%,29.2%,69%,29.6%
